Assay outcomes deposited in PubChem BioAssay by National Center for Advancing Translational Sciences (NCATS).
An excerpt weighted towards active compounds, which were near 2.8% of everything screened.
KDM5B inh – Primary screen for KDM5B Histone Demethylases FDH-coupled qHTS | Lysine-specific demethylase 5B (Homo sapiens), Q9UGL1 | KDM5B demethylase, FDH-coupled NADH fluorescence (FDH is formaldehyde dehydrogenase) | Potency, µM (series often up to 57.7 µM), hits mostly inhibitors | hit rate 2.6% among 220,000 | AID 1347165, 2019; active means well fitted inhibition curve with a large enough effect; inconclusive means small, poorly fitted or top-dose-only effect; inactive means no such curve, though single readings can be large or run the other way; further: potency means the concentration at half of the fitted maximal effect; 0% is about no effect; nearly all actives have a fitted effect of over 70% in size
Target sequence (Q9UGL1 whole entry, looked up): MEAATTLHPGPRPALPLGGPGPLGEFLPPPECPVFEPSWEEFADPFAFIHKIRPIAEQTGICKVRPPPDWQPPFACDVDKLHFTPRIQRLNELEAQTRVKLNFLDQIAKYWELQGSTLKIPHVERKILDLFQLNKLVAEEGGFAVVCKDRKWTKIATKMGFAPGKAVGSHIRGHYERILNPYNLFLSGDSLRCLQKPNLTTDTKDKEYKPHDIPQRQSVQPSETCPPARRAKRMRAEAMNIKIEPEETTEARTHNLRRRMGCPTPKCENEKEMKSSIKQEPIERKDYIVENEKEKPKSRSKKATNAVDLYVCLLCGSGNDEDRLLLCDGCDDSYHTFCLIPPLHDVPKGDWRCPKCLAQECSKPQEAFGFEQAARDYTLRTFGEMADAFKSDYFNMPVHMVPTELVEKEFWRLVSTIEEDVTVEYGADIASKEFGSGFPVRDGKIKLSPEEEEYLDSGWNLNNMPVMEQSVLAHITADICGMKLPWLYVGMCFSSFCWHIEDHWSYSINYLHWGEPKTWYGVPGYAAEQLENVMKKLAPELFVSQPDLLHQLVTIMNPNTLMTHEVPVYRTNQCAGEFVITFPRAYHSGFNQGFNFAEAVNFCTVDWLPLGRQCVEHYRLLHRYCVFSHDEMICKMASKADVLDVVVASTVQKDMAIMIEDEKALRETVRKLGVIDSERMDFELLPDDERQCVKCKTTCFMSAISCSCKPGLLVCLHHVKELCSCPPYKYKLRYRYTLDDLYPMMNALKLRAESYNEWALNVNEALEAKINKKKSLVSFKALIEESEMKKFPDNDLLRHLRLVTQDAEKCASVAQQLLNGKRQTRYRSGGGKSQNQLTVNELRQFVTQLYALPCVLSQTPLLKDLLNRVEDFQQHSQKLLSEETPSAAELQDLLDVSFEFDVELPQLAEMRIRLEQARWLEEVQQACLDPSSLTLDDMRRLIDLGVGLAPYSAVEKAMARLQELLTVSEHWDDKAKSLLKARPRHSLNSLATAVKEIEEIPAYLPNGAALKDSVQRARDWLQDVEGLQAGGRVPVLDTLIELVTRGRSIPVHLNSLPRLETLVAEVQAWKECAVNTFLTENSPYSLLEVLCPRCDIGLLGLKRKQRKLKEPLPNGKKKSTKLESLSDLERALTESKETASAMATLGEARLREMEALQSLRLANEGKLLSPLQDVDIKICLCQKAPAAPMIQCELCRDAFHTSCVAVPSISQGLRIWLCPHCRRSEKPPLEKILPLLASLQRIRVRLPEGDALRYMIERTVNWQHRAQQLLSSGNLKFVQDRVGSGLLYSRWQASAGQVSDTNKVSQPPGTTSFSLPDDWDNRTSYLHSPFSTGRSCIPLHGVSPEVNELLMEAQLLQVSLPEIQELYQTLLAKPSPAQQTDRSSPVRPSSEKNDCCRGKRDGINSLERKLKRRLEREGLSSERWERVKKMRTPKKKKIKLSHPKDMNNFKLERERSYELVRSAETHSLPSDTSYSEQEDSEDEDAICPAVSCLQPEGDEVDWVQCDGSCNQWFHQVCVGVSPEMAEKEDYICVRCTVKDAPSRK
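Inhibition is measured as reduced NADH fluorescence generation from FDH coupling to formaldehyde release. Truncated KDM5BΔAP at 200 nM final acts on H3K4me3 peptide (12.5 µM in substrate mix) in pH 7.5 HEPES buffer with Tween-20, 30 min, room temperature.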
IP6K1 inh – Primary qHTS assay for small molecule inhibitors of Inositol hexaphosphate kinase 1 (IP6K1); IP6K1 kinase, ADP-Glo luminescence, 2 h; active compounds read low; activity change, % (series mostly up to about 58 µM); Inositol hexakisphosphate kinase 1 (Homo sapiens), Q92551; hit rate 0.81% among 140,000; in the data active means activity change below about -25%; further: on the % scale 0 is the no-effect control and ±100 the full control effect
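ADP-Glo luminescence measures ADP made by human IP6K1 during a 2 h RT reaction with ATP/IP6 (mix at 1.3 mM/130 uM); top library doses 57.5 and 19.1 uM final.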
Starred values were filed as active, the others as inactive.

`COc1cc2c(cc1OCc1ccncc1)NC(=O)C21CCN(Cc2ccccc2O)CC1` gave KDM5B inh inactive and IP6K1 inh -7.
For CC(=O)C(C#N)c1ccccc1 (stereo not given) the results were KDM5B inh inactive.
Screening CN1Cc2ccccc2-n2ccnc2C12CCN(C(=O)Cc1cccc(F)c1)CC2 returned KDM5B inh inactive and IP6K1 inh 3.
Screening COc1ccccc1OCCNc1ccc([N+](=O)[O-])c2cccnc12 returned KDM5B inh inactive.
For Cc1ccccc1-c1ccc2n(c1=O)C[C@H]1C[C@@H]2CN(C(=O)c2ccc(F)cc2)C1 the results were KDM5B inh 35µM* and IP6K1 inh 1.
CCCCn1c(C)c(C(=O)OCC)c2cc(OC(C)=O)ccc21 was read as KDM5B inh inactive.
Screening CN1CCC(N[C@@H]2C[C@H](CO)[C@@H](O)[C@H]2O)CC1 returned KDM5B inh inconclusive and IP6K1 inh -2.
Screening COCc1nnc2n1CCC(NC(=O)c1nn(C)c3ccccc13)CC2 (stereo not given) returned KDM5B inh 28µM* and IP6K1 inh -5.
`O=c1c(-c2cccs2)ccc2n1C[C@H]1C[C@@H]2CN(Cc2cc3ccccc3o2)C1` gave KDM5B inh 32µM* and IP6K1 inh 6.
CN1C(=O)CO[C@H]2CN(Cc3ccccn3)C[C@H]21 was read as KDM5B inh 40µM* and IP6K1 inh 2.
For O=C(O)CCC(=O)N1C[C@@H]2C[C@H](C1)c1ccc(-c3ccc(Cl)cc3)c(=O)n1C2 the results were KDM5B inh 35µM* and IP6K1 inh -1.
CCCS(=O)(=O)Nc1ccc(=O)n2c1[C@@H]1C[C@@H](CN(C(=O)COc3ccccc3)C1)C2 was read as KDM5B inh 32µM* and IP6K1 inh 14.
`O=C1CO[C@H]2CN(Cc3ncc[nH]3)C[C@H]2N1Cc1ccccn1` gave KDM5B inh 35µM* and IP6K1 inh 2.
`COc1ccccc1-c1cc([C@H]2CN3CC[C@H]2C[C@@H]3CNC(=O)N2CCOCC2)n(C)n1` gave KDM5B inh inactive and IP6K1 inh 17.
CCOc1ccccc1C(=O)N1CCC2(CC1)c1nccn1-c1ccccc1CN2C was read as KDM5B inh inactive and IP6K1 inh 9.
O=C(c1ccc(F)cc1)N1C[C@@H]2C[C@H](C1)c1c(C3CCCCC3)ccc(=O)n1C2 was read as KDM5B inh inactive and IP6K1 inh -5.
COc1ccccc1CNC(=O)[C@H]1CN2CC[C@H]1C[C@@H]2Cn1cc(-c2ccccn2)nn1 was read as KDM5B inh inactive and IP6K1 inh 8.
CN(C)Cc1ccccc1-c1ccc2n(c1=O)C[C@H]1C[C@@H]2CN(C(=O)c2ccco2)C1 was read as KDM5B inh 32µM* and IP6K1 inh 1.
For O=c1ccc(-c2cccs2)c2n1C[C@H]1C[C@@H]2CN(S(=O)(=O)c2cccs2)C1 the results were KDM5B inh 32µM* and IP6K1 inh 3.
For COc1ccc(-c2ccc(=O)n3c2[C@@H]2C[C@@H](CN(C(=O)CSC)C2)C3)cc1 the results were KDM5B inh inactive and IP6K1 inh -3.
Screening CCn1c(C2CCCNC2)nn(C)c1=O (stereo not given) returned KDM5B inh inactive and IP6K1 inh 6.
`CSCC(=O)N1C[C@@H]2C[C@H](C1)c1c(-c3ccc(NC(C)=O)cc3)ccc(=O)n1C2` gave KDM5B inh 28µM* and IP6K1 inh 2.
For O=C1CO[C@H]2CN(Cc3ccccn3)C[C@H]2N1Cc1ccccn1 the results were KDM5B inh inconclusive and IP6K1 inh 4.
Screening O=c1ccc(-c2cccs2)c2n1C[C@H]1C[C@@H]2CN(S(=O)(=O)c2cccc(C(F)(F)F)c2)C1 returned KDM5B inh inactive and IP6K1 inh 25.
`COc1cc2c(cc1OCc1ccccc1)NC(=O)C21CCN(c2nc(C)cnc2C)CC1` gave KDM5B inh 28µM* and IP6K1 inh -21.
Screening O=C(c1cccs1)N1C[C@@H]2C[C@H](C1)c1ccc(C3CCCCC3)c(=O)n1C2 returned KDM5B inh inactive and IP6K1 inh 4.
Screening Cc1ccccc1-c1ccc2n(c1=O)C[C@H]1C[C@@H]2CN(C(=O)c2cncnc2)C1 returned KDM5B inh inactive and IP6K1 inh 4.
